One assay has as its system HB3. The experiment in a line: qHTS profiling for inhibitors of Plasmodium falciparum proliferation (AID 504749). The conditions noted are these: P. falciparum in erythrocytes, SYBR Green DNA, 72 h; series mostly up to 28.7 µM. The method, boiled down:
(§1)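 Each compound contacts P. falciparum-infected red blood cells for 72 h at 37 C; lysis buffer (Tris, EDTA, saponin, Triton X, SYBR Green I) is added and fluorescence measured next morning; values normalized to controls.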

The next assay deals with ICS. The assay is described as above. Particulars: P. falciparum in erythrocytes, SYBR Green DNA, 72 h; series mostly up to 28.7 µM. In a few lines:
as §1

The next assay has as its system JCK. The assay is described as above. The conditions noted are these: P. falciparum in erythrocytes, SYBR Green DNA, 72 h; series mostly up to 28.7 µM. The method, boiled down:
as §1

The next assay concerns N140. The assay is described as above. The conditions noted are these: P. falciparum in erythrocytes, SYBR Green DNA, 72 h; series mostly up to 28.7 µM. In a few lines:
as §1

The next assay deals with P93_24. The assay is described as above. Particulars: P. falciparum in erythrocytes, SYBR Green DNA, 72 h; series mostly up to 28.7 µM. The method, boiled down:
as §1

A further assay has as its system P94_40. The description is as above. Particulars: P. falciparum in erythrocytes, SYBR Green DNA, 72 h; series mostly up to 28.7 µM. In a few lines:
as §1

The next assay deals with PAD. The description is as above. Particulars: P. falciparum in erythrocytes, SYBR Green DNA, 72 h; series mostly up to 28.7 µM. The method, boiled down: as §1
The next assay concerns PC15. The description is as above. Particulars: P. falciparum in erythrocytes, SYBR Green DNA, 72 h; series mostly up to 28.7 µM. The method, boiled down:
as §1

The subject of a further assay is PC26. Described as above. Particulars: P. falciparum in erythrocytes, SYBR Green DNA, 72 h; series mostly up to 28.7 µM. The method, boiled down: as §1
The next assay concerns PC49. The description is as above. Particulars: P. falciparum in erythrocytes, SYBR Green DNA, 72 h; series mostly up to 28.7 µM. The method, boiled down:
as §1

The subject of another assay is SC27B. The assay is described as above. Particulars: P. falciparum in erythrocytes, SYBR Green DNA, 72 h; series mostly up to 28.7 µM. The method, boiled down: as §1
The next assay has as its system TAB109. The description is as above. Particulars: P. falciparum in erythrocytes, SYBR Green DNA, 72 h; series mostly up to 28.7 µM. In a few lines: as §1
Another assay has as its system TAB113. The assay is described as above. Particulars: P. falciparum in erythrocytes, SYBR Green DNA, 72 h; series mostly up to 28.7 µM. In a few lines: as §1
The subject of a further assay is TAB165. The description is as above. Particulars: P. falciparum in erythrocytes, SYBR Green DNA, 72 h; series mostly up to 28.7 µM. In a few lines:
as §1

In the next assay the test system is W2. Described as above. Particulars: P. falciparum in erythrocytes, SYBR Green DNA, 72 h; series mostly up to 28.7 µM. In a few lines: as §1
The next assay concerns CRL-7250. The experiment in a line: Cytotoxic Profiling of Annotated Libraries Using Quantitative High-Throughput Screening (AID 1296008). On max response: on the % scale 0 is the no-effect control and ±100 the full control effect. Particulars: Five cell lines viability, CellTiter-Glo ATP luminescence, 48-72 h; max response: stronger effect = lower value. In a few lines:
(§2)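 Cells exposed to compounds for 48 or 72 hr at 37 degrees Celsius. Viability read as ATP-coupled luminescence with CellTiter-Glo after 10 min at room temperature.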
(Cellular ATP, detected with luciferase, serves as a proxy for viable cell number.)

In the next assay the test system is HEK293. Described as above. The conditions noted are these: Five cell lines viability, CellTiter-Glo ATP luminescence, 48-72 h; max response: stronger effect = lower value. In a few lines: as §2
For another assay, the system named is HaCat. Described as above. The conditions noted are these: Five cell lines viability, CellTiter-Glo ATP luminescence, 48-72 h; max response: stronger effect = lower value. The method, boiled down: as §2
The test system of another assay is KB-3-1. The assay is described as above. Particulars: Five cell lines viability, CellTiter-Glo ATP luminescence, 48-72 h; max response: stronger effect = lower value. In a few lines:
as §2

For a further assay, the system named is NIH3T3. Described as above. The conditions noted are these: Five cell lines viability, CellTiter-Glo ATP luminescence, 48-72 h; max response: stronger effect = lower value. The method, boiled down: as §2

Where “and” joins values, the source holds several entries; their conditions need not be identical. Identical values can stand only once. Results filed as inconclusive are left out. Some compounds were tested as several samples or in several runs, with calls that do not always agree. Unmarked numbers belong to inactive results. Calls of active or inactive are those of the source. The call rests on the fitted dose curve; in most records, active means well fitted inhibition curve with a large enough effect; inconclusive means small, poorly fitted or top-dose-only effect; inactive means flat fitted curve, though single readings scatter.
Further: nearly all actives have a fitted effect of over 60% in size.
Potency means the concentration at half of the fitted maximal effect.

For `COc1ccc2[nH]cc(CCNC(C)=O)c2c1`, the Potency entry with HB3, with ICS, in the assay on JCK, with N140, in the assay with P93_24 and with P94_40 was “inactive” each time. Further, the Potency result in the assay on PAD, in the assay on PC15, with PC26, in the assay on PC49, in the assay on SC27B and in the assay with TAB109 was “inactive” each time. Further, the Potency result in the assay with TAB113, in the assay on TAB165 and in the assay on W2 was “inactive” each time. In addition, the max response in the assay on CRL-7250 was -2.01% and -27.6%; in the assay with HEK293, 0.212%; in the assay with HaCat it was -2.62%; in the assay with KB-3-1, 5.26% and 4.62%; in the assay on NIH3T3 it was 1.71%. Moreover, the result in the assay with HEK293, in the assay on HaCat and with NIH3T3 was inactive.

As for `CC1COc2c(N3CCN(C)CC3)c(F)cc3c(=O)c(C(=O)O)cn1c23` (configuration not stated), the max response in the assay on CRL-7250 was 1.02%; in the assay with HEK293 it was -5.36%; in the assay on KB-3-1, 21.2%; in the assay on NIH3T3, -0.0145%. Also, the call in the assay on CRL-7250, in the assay on HEK293, in the assay with HaCat, with KB-3-1 and with NIH3T3 was inactive.

For the molecule `CC1(C)O[C@H]2CC(=O)OC[C@]23[C@H]2CC[C@@]4(C)[C@H](c5ccoc5)OC(=O)[C@H]5O[C@]54[C@]2(C)C(=O)C[C@@H]13`, the max response with CRL-7250 is 2.33% and 4%; in the assay on HEK293, -8.07%; in the assay with HaCat, -5.81%; in the assay on KB-3-1, -3.61% and 0.55%; with NIH3T3, -0.469% and 1.76%. Also, the outcome with CRL-7250, in the assay on HEK293, in the assay with HaCat, in the assay on KB-3-1 and in the assay on NIH3T3 was inactive.

Regarding `Clc1ccc2nsnc2c1NC1=NCCN1`, the Potency result with HB3, in the assay on ICS, in the assay with JCK, in the assay with N140, with P93_24 and with P94_40 was “inactive” in each case. For the same molecule, the Potency result in the assay with PAD, in the assay with PC15, with PC26, in the assay with PC49, in the assay with SC27B and with TAB109 was “inactive” throughout. Moreover, the Potency result with TAB113, in the assay on TAB165 and in the assay on W2 was “inactive” throughout. The max response was 0.544% and 2.61% in the assay with CRL-7250; -8.03% in the assay on HEK293; 2.64% in the assay on HaCat; -0.508% and 0.187% in the assay on KB-3-1; 1.46% in the assay on NIH3T3. Besides, the molecule was classed as inactive in the assay with HEK293, with HaCat and with NIH3T3.

Take `COc1ccc2c(c1)c(CC(=O)O)c(C)n2C(=O)c1ccc(Cl)cc1`: the outcome with CRL-7250, in the assay with HEK293 and in the assay with HaCat was inactive. Also, the max response with HEK293 was -16.4%; in the assay with HaCat, -5.33%; in the assay on KB-3-1, 0.589% and -8.59%; in the assay on NIH3T3 it was -1.64% and 1.2%.

On to `NCCc1cnc[nH]1`, for which the Potency result in the assay on HB3, with ICS, with JCK, with N140, in the assay on P93_24 and with P94_40 was “inactive” throughout. For the same molecule, the Potency result in the assay on PC15, in the assay on PC26, in the assay on SC27B, in the assay with TAB109, in the assay with TAB113 and in the assay on TAB165 was “inactive” in each case. The Potency entry in the assay with W2 was “inactive”. In addition, the call in the assay on CRL-7250, with HEK293, in the assay with KB-3-1 and in the assay with NIH3T3 was inactive. Moreover, the max response is 4.08% with HEK293; -11% and 1.72% in the assay on HaCat; -8.33% in the assay on KB-3-1; -6.9% in the assay with NIH3T3.

`Nc1nc2c(ncn2COC(CO)CO)c(=O)[nH]1`: the Potency entry in the assay with HB3, with ICS, in the assay with JCK, in the assay with N140, with P93_24 and in the assay with P94_40 was “inactive” in each case. In addition, the Potency result in the assay with PAD, with PC15, with PC26, in the assay with PC49, in the assay with SC27B and in the assay on TAB109 was “inactive” each time. For the same molecule, the Potency entry with TAB113, in the assay with TAB165 and in the assay on W2 was “inactive” each time. Besides, the max response with CRL-7250 was 1.91%; in the assay on HEK293, -8.08%; with HaCat, -15.7%; with KB-3-1, 5.82%; in the assay with NIH3T3, -3.13%. The Potency in the assay on HEK293 is 132 nM (active).

For the molecule `CN1CCN(CCCN2c3ccccc3Sc3ccc(Cl)cc32)CC1`, the max response in the assay with CRL-7250 was -6.94%; in the assay with HaCat, 0.937%; with NIH3T3, -25.1%. The molecule was called inactive in the assay on CRL-7250 and in the assay on HaCat. Also, the Potency with HEK293 is 14800 nM (active).

For the molecule `CC[N+](CC)(CC)CCOc1cccc(OCC[N+](CC)(CC)CC)c1OCC[N+](CC)(CC)CC`, the Potency entry with HB3, in the assay with ICS, with JCK, in the assay on N140, in the assay with P93_24 and with P94_40 was “inactive” in each case. Besides, the Potency entry in the assay with PAD, in the assay on PC15, in the assay on PC26, in the assay with PC49, with SC27B and in the assay with TAB109 was “inactive” throughout. For the same molecule, the Potency entry with TAB113, with TAB165 and with W2 was “inactive” each time. In addition, the max response with CRL-7250 was -17.1% and -8.63%; with HEK293, -0.136%; with HaCat it was -16.7%; in the assay on KB-3-1 it was -10.5% and -5.4%; in the assay on NIH3T3 it was -12.2%. Besides, the outcome in the assay with HEK293, in the assay with HaCat and in the assay on NIH3T3 was inactive.

Consider `CCCNCC(O)COc1ccccc1C(=O)CCc1ccccc1` (configuration not stated), for which the Potency in the assay on HB3 is 2000 nM (active); in the assay with ICS it was 251 nM (active); in the assay with JCK, 3550 nM (active); with N140, 355 nM (active); in the assay on P93_24, 501 nM (active); in the assay on P94_40, 316 nM (active). In addition, the Potency in the assay on PAD was 398 nM (active); with PC15, 708 nM (active); with PC26, 1690 nM (active); with PC49, 316 nM (active); with SC27B, 891 nM (active); in the assay with TAB109 it was 794 nM (active). Also, the Potency was 794 nM (active) in the assay on TAB113, 447 nM (active) in the assay on TAB165, 379 nM (active) in the assay on W2 and 21100 nM (active) in the assay on HEK293. The max response with CRL-7250 is -5.96%; with HaCat it was -2.94%; in the assay on KB-3-1 it was -15.9% and 1.74%; in the assay with NIH3T3, -20.3% and -9.95%. In addition, the outcome with CRL-7250 and in the assay with HaCat was inactive.

Consider `Cc1cnc(C(=O)NCCc2ccc(S(=O)(=O)NC(=O)NC3CCCCC3)cc2)cn1`, for which the Potency result in the assay with HB3, in the assay with ICS, in the assay on JCK, in the assay on N140, in the assay on P93_24 and with P94_40 was “inactive” in each case. In addition, the Potency entry in the assay with PAD, in the assay on PC15, in the assay on PC26, in the assay on PC49, in the assay with SC27B and in the assay on TAB109 was “inactive” throughout. Moreover, the Potency result in the assay on TAB113, with TAB165 and in the assay with W2 was “inactive” throughout. The max response was 0.493% in the assay with CRL-7250; -14.8% in the assay with HEK293; 0.0058% in the assay on HaCat; -28.8% and 2.82% with KB-3-1; 4.64% and -13.5% with NIH3T3. The molecule was called inactive in the assay on CRL-7250 and in the assay on HaCat.

(Values after PubChem BioAssay (NCATS).)
